Screens from PubChem BioAssay.
Cycloheximide cs = counter-screen for Shiga toxin inhibitors: cycloheximide protein synthesis inhibition; cell reporter, cycloheximide protein synthesis inhibition counterscreen; max response, %; actives 12% (n = 300,000); in the data active means max response mostly above about 13%, no sharp cut-off; inactive means mostly below about 14%; further: read at 38.3 µM for the half of the compounds with a filed dose; 0% is about no effect
HCMV inh = blocks human cytomegalovirus replication | AID 1259415 | HFF cells, HCMV-luciferase reporter, 72 h; hits give low values | activity change, negative = inhibition, % at 57.5 µM | actives 4.5% (n = 410,000); in the data active means activity change below about -60%; inconclusive means no clear call, values can overlap the other calls; inactive means above about -39%; further: on the % scale 0 is the no-effect control and ±100 the full control effect
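HFF cells seeded 16 h at 37C, treated with compounds, infected with luciferase-reporter HCMV at MOI 1 PFU/cell; luciferase read at 72 h post infection, normalized to buffer-only and Salinomycin controls.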
Pf growth 96h = P. falciparum growth inhibition at 96 hour, primary screen for plastid delayed-death inhibitors | P. falciparum luciferase reporter growth, 96 h | Potency, µM (titrated, usually from 28.7 µM), for inactives: at the highest dose activity change, negative = inhibition, usual class: inhibitors | actives 6.9% (n = 320,000); further: potency means the concentration at half of the fitted maximal effect; on the % scale 0 is the no-effect control and ±100 the full control effect
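Cell-based qHTS: luciferase-tagged P. falciparum in erythrocytes (2% hematocrit, 0.05% parasitemia final) incubated with compounds for 96 hours, 37 C, 5% CO2; luciferase detection reagent then added and luminescence measured.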
Shiga inhibitor = Shiga toxin inhibition. Vero cells, Shiga toxin protein synthesis inhibition reporter. actives 9.2% (n = 290,000). inhibition, % at 38.7 µM. AID 2315; in the data active means inhibition mostly above about 28%, no sharp cut-off; inactive means mostly below about 43%; further: 0% is about no effect
Pf growth 48h = P. falciparum growth inhibition at 48 hours (one generation). P. falciparum luciferase growth in erythrocytes, 48 h. actives 5.9% (n = 310,000). Potency, µM (doses to about 28.7 µM), for the others: top-dose activity change, negative = inhibition, hits mostly inhibitors; further: potency means the concentration at half of the fitted maximal effect; on the % scale 0 is the no-effect control and ±100 the full control effect
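A one-generation exposure of luciferase-tagged malaria parasites in RPMI 1640/Albumax erythrocyte culture, 37 C and 5% CO2. Inhibition is inferred from decreased luminescence after adding detection reagent.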
Active calls of the source: *; i = inactive; ? = inconclusive; nt = no result given; [ ] = remark or other dose. The list is not random: actives were taken first. Their share in the collection is about 20%. Unless noted, the call rests on the fitted dose curve; in most records, active means well fitted inhibition curve with a large enough effect; inconclusive means small, poorly fitted or top-dose-only effect, or another doubt; inactive means no such curve, though single readings can be large or run the other way.

SMILES | Cycloheximide cs | HCMV inh | Pf growth 96h | Shiga inhibitor | Pf growth 48h
Cc1cc(C(=O)Nc2ccc3c(c2)CCC3)ccc1[N+](=O)[O-] | nt | 61.9 | nt | nt | nt
CCc1ccccc1Nc1nc(N)nc(COC(=O)CCNS(=O)(=O)c2ccccc2)n1 | nt | -24.1 | ? | nt | 11.7µM*
O=C(CN1C(=O)NC2(CCCC2)C1=O)N1CCN(c2ccccc2O)CC1 | nt | 8.1 | 0.0% | nt | -10.7%
Cc1cccc(NC(=O)CNC(=O)Cn2cc(C(F)(F)F)cc(Cl)c2=O)c1C | nt | 2.1 | 21.9% | nt | ?
Cc1ccnc2ccc(SC(F)(F)F)cc12 | 2.7 | 26.9 | 1.8% | 15.4 | 15.2%
C/C(=N\Nc1nc2ccccc2[nH]1)c1ccc(N2CCOCC2)cc1 | 40.0* | 99.9 | 1.65µM* | 60.6* | 4.15µM*
CC1CCCN(C(C(=O)NC2CCCCC2)c2cc3c(cc2[N+](=O)[O-])OCO3)C1 (centres undefined) | 53.0* | -19.0 | 0.9% | 108.4* | ?
OC(Cc1ccncc1)c1ccccc1Cl (centres undefined) | nt | -16.9 | nt | nt | nt
Cc1ccc(OCCOc2cccc(Br)c2)c([N+](=O)[O-])n1 | 40.0* | 12.2 | 63.6% | 96.0* | 98.5%
c1ccc(-n2nnnc2Sc2ncnc3sc4c(c23)CCCC4)cc1 | -3.3 | -7.0 | 1.65µM* | 0.9 | ?
CCOc1ccccc1CNC(=O)C1CCN(C(=O)N2CCOc3ccc(Cl)cc32)CC1 | nt | -16.3 | nt | nt | nt
S=C(NCCc1ccccc1)Nc1ccccc1N1CCOCC1 | 27.0 | -20.9 | 28.1% | -2.6 | ?
O=C1c2ccccc2C(O)(c2ccccc2)N1c1ccncc1 (centres undefined) | -4.7 | -11.4 | ? | -11.1 | 11.7µM*
COc1ccc(NC(=O)CN(C)S(=O)(=O)c2cccs2)cc1 | 28.7* | 119.9 | 51.0% | 40.1* | 42.7%
O=C(CS(=O)(=O)c1cn(CC(=O)N2CCCC2)c2ccccc12)Nc1ccccc1F | 2.9 | -37.4 | ? | 1.1 | -18.7%
COc1ccc(-c2cn3c(C)c(C(=O)Nc4cc(NC(C)=O)ccc4OC)sc3n2)cc1 | 1.2 | 4.8 | ? | 6.2 | 76.6%
COc1ccc(NC(=O)C2=CC(c3ccco3)=NS(=O)(=O)N2C)cc1 | 16.7* | 17.3 | -0.8% | 25.5 | 122.8%
COC(=O)CNC(=O)c1cc(-c2ccncc2)nc2ccc(C)cc12 | -4.3 | 3.7 | -28.4% | -20.7 | 10.7%
COc1ccc(C(=O)CNc2ccc3ccccc3c2)cc1 | 30.9* | 5.8 | 7.4% | 79.3* | -3.7%
Cn1c(NCc2ccccc2)nc2cc(-c3cccc(C(F)(F)F)c3)sc2c1=O | nt | 6.3 | nt | nt | nt
Cc1ccc(-n2c(=O)c3c4c(sc3n(CC(=O)Nc3cccc(Cl)c3)c2=O)CCCCC4)cc1C | nt | -3.2 | nt | nt | nt
CCn1c(C)cc(/C=C2/NC(=O)N(c3ccccc3)C2=O)c1C | 42.6* | -12.6 | 36.9% | 97.0* | ?
Cc1c(C(=O)N2CCN(c3ccccc3)CC2)sc2ncnc(N3CCN(c4ccccn4)CC3)c12 | -5.9 | 9.0 | 30.0% | -5.4 | ?
Cc1ccc(C(=O)NNC(=O)CSc2nnc(-c3ccncc3)n2C)cc1 | -0.6 | -15.7 | 283.7% | 10.5 | 38.0%
O=C(Cc1cccs1)N1CCN(S(=O)(=O)c2ccccc2)CC1 | -6.4 | 6.0 | 13.1µM* | -5.5 | 13.5%
SMILES | Cycloheximide cs | HCMV inh | Pf growth 96h | Shiga inhibitor | Pf growth 48h
O=[N+]([O-])c1cccc(-c2noc(-c3ccco3)n2)c1 | 27.6* | 93.2 | i | 63.3* | 102.3%
O=C(Cn1nnc2ccccc21)OCC(=O)c1ccccc1 | -3.1 | 1.5 | 4.15µM* | 13.1 | -7.1%
Cc1ccc2c(=O)cc(C(=O)Nc3sc4c(c3C(=O)NCc3ccco3)CCCC4)oc2c1C | nt | 5.7 | nt | nt | nt
Cc1noc(/C=C/c2cccs2)c1S(=O)(=O)N1CCC(C(=O)Nc2ccc(F)c(Cl)c2)CC1 | nt | -73.4* | nt | nt | nt
Cc1ccc(NC(=O)Cn2nnc3ccccc3c2=O)cc1 | 32.2* | 44.7 | 23.3% | 63.4 | 95.7%
CCc1nc2ccc(C(=O)NCCC(C)C)cn2c1N(CC)CCOC | nt | -2.6 | nt | nt | nt
COc1ccccc1C(=O)NNC(=O)c1ccccc1 | 34.0* | 103.2 | -5.7% | nt | 102.0%
CCOC(=O)C(NC(C)=O)C(=O)Nc1c(C)cccc1C (centres undefined) | -2.1 | 21.5 | 18.5% | -8.5 | 6.8%
COC(=O)c1cc(NC(=O)Cc2cc(OC)c(OC)c(OC)c2)cc(C(=O)OC)c1 | 0.8 | -4.7 | ? | -6.9 | -9.5%
COc1cccc(CNCCSc2nnnn2C)c1OCc1ccc(Cl)cc1Cl | nt | -60.6* | nt | nt | nt
c1csc(-c2nc3c4ccccc4c4ccccc4c3[nH]2)c1 | 8.2 | -20.6 | ? | -36.9 | ?
C=C(C)Cn1c(SCC(=O)c2ccc(OC)cc2)nc2sc3c(c2c1=O)CCCC3 | nt | -4.7 | nt | nt | nt
CCOC(=O)CNC(=S)N(Cc1ccco1)Cc1ccccc1Cl | -1.6 | 17.5 | 2.62µM* | -12.3 | -14.4%
COc1ccccc1OCC(=O)Nc1sc2c(c1C(=O)NCC1CCCO1)CCC2 (centres undefined) | -1.7 | ? | 10.4µM* | 6.6 | 13.1µM*
COc1ccc(/C=C2\N=C(SC)N(c3ccccc3OC)C2=O)cc1 | 25.1* | -95.9* | ? | 32.9 | ?
Cn1c(SCC(N)=O)nc2c([nH]c3ccccc32)c1=O | nt | 32.3 | nt | nt | nt
CCC(=O)N1CCN(c2ccc(NC(=O)c3cc4ccccc4o3)cc2Cl)CC1 | 16.9* | -103.6* | -2.5% | -2.7 | ?
COC(=O)c1ccc(NC(=O)Cn2nnc(-c3cccs3)n2)cc1 | -1.9 | 5.3 | ? | -11.5 | -5.9%
O=C(c1ccc(S(=O)(=O)N2CCCCC2)cc1)N1CCN(CCN2C(=O)c3cccc4cccc(c34)C2=O)CC1 | -5.5 | ? | 3.29µM* | -7.6 | ?
CC(C)NC(=O)Cn1nnc(-c2ccccc2)c1COc1ccc2ccccc2c1 | nt | 1.0 | nt | nt | nt
O=C(CCN1CCCC1)c1cccs1 | 5.5 | -12.5 | -20.5% | -6.3 | ?
CC(=O)OCc1c(F)c(F)c(-n2nc(C)cc2C)c(F)c1F | -2.1 | 22.6 | -0.7% | -12.4 | -5.0%
N#Cc1cccc(C(Br)S(=O)(=O)c2ccccc2)c1 (centres undefined) | nt | -90.7* | nt | nt | nt
CC1(c2ccccc2Cl)NC(=O)N(CC(=O)N2CCN(S(=O)(=O)c3ccccc3)CC2)C1=O (centres undefined) | nt | 10.0 | -1.7% | nt | ?
NC(=O)c1ccc(N2CCN(S(=O)(=O)c3ccccc3)CC2)c([N+](=O)[O-])c1 | -2.2 | -90.3* | 34.6% | -2.8 | ?
CCC1CCC/C1=N\NC(=O)c1ccoc1C (centres undefined) | 37.8* | 48.9 | -0.1% | 86.5* | 1.0%
CCC(C)C(=O)Nc1nc(C)c(-c2csc(Nc3cc(Cl)ccc3OC)n2)s1 (centres undefined) | -3.0 | ? | 14.7µM* | -17.4 | 10.4µM*
Fc1ccc(CNc2ccc(CNc3ncn[nH]3)cc2)cc1 | 22.5* | -22.4 | 2.0%[5.75 µM] | 25.6 | 67.2%
O=S(=O)(/N=C(/Nc1cccc2ccccc12)c1ccccc1)c1ccc(F)cc1 | 0.5 | 15.8 | -5.9% | 7.8 | 3.9%
